# Most compounds without a hit are left out; they make up all but 4.1% or so of the library.
# hcDAF-12 act: H. contortus DAF-12 activation, primary screen; HEK293 hcDAF-12 lit1-tk-luc reporter, luminescence; 0% DMSO, 100% Δ7-dafachronic acid; activation, % at 6.8 µM; 370,000 compounds, 1.4% hits; AID 652067;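 active means activation above the mean of all tested compounds plus 3 SD, cut at about 5.5% in these data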;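 further: 100% = response to 3 µM Δ7-dafachronic acid high control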
# PolyA inhibitor: blocks polyadenylation in yeast reporter cells. S. cerevisiae SKY197-pL101 polyadenylation reporter, beta-gal luminescence; efflux-impaired pdr1/pdr3 knockout yeast; score 100 = 6 SD above DMSO. activity score, % at 12 µM. 300,000 compounds, 0.02% hits. AID 1875;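 active means lowest replicate activity score at least 50, where 100 means six control SD above control mean; inconclusive means lowest score under 50 but half or more replicates reach 50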;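 further: yeast exposed to compound for 9 h at 30 °C; higher score means more reporter readthrough which indicates perturbed polyadenylation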
# DAX1 inh-1: inhibitors of human orphan nuclear receptor DAX1 (NR0B1); P51843; 340,000 compounds, 0.99% hits; inhibition, % at 6.75 µM; HEK293 Gal4-DAX1 luciferase reporter, luminescence;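 active means inhibition above the mean over all tested compounds plus 3 SD, cut at about 4.2% in these data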;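 further: 0% = DAX1-transfected cells with DMSO and 100% = empty-vector control cells with DMSO; inhibition shows as a rise in luminescence from relieved DAX1 repression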
# Target sequence (P51843 207-470 limits assumed): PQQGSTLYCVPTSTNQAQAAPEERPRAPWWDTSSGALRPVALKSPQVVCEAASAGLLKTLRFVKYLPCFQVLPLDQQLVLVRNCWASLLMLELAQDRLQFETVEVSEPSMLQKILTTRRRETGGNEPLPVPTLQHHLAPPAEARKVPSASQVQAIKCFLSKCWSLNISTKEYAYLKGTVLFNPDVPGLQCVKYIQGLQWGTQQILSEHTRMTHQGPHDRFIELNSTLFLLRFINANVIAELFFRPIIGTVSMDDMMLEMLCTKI
# ssDAF-12 act: activators of S. stercoralis DAF-12 nuclear receptor; HEK293 ssDAF-12/GRIP1 lit1-tk-luc reporter, luminescence; % of 3 µM dafachronic acid response; 370,000 compounds, 1% hits; activation, % at 6.8 µM;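 active means activation above the mean over all tested compounds plus 3 SD, cut at about 0.9% in these data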;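 further: 0% = DMSO-only wells and 100% = 3 µM delta7-dafachronic acid wells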
# DAX1 inh-2: blocks DAX1 repression of SF-1 activated StAR promoter. HEK293T StAR-luciferase reporter, SF-1/DAX-1 repression relief. inhibition, % at 6.8 µM. 370,000 compounds, 1.1% hits;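 active means inhibition above the mean over all tested compounds plus 3 SD, cut at about 3.6% in these data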;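 further: 0% = DAX-1 cells with DMSO and 100% = cells lacking DAX-1 with DMSO; higher inhibition means more luminescence from relief of DAX-1 repression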
# hgDAF-12 ag: activates the H. glycines DAF-12 receptor ligand-binding domain. HEK293 GAL4-hgDAF12 UAS-luciferase reporter, agonist luminescence; normalized to butyrate control. activation, % at 6.8 µM. 370,000 compounds, 1.8% hits;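 active means activation above a cutoff set at the mean of all screened compounds plus 3 SD, cut at about 10% in these data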;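 further: 0% = DMSO wells and 100% = sodium butyrate wells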
# An asterisk follows results filed as active; ? = inconclusive; / = no result shown.
SMILES,hcDAF-12 act,PolyA inhibitor,DAX1 inh-1,ssDAF-12 act,DAX1 inh-2,hgDAF-12 ag
O=C(N/N=C/c1c[nH]c2ccccc12)c1cccc(O)c1,4,39,2,0,1,10
COC(=O)C1=C(C)NC(=S)NC1c1ccc(Br)cc1 (stereo not drawn),2,/,/,-1,0,-3
CN(CC(=O)N1CCN(c2ncccn2)CC1)S(=O)(=O)c1ccc(Cl)cc1,-1,7,0,2.2*,1,-2
Cc1ccc(S(=O)(=O)NCC(=O)OCC(=O)Nc2ccccc2OC(F)F)cc1,-1,2,5.9*,-1,0,-1
COc1cccc(C(=O)Nc2ccc(C)cc2)c1,5,-6,1,1.6*,4.0*,9
Cc1ccc2nc(N/N=C/c3ccco3)cc(C)c2c1,3,-16,1,-1,2,11*
COc1ccc(/C=N/NC(=O)CSCC(=O)Nc2ccccc2)cc1,4,-3,5.0*,0,0,-1
COC1=C[C@H](C(=O)NC2CCN(Cc3ccccc3)CC2)[C@H](C)[C@@H](c2ccccc2)CC1=O,-2,/,/,-1,0,0
CCCCNC(=O)Nc1nnc(-c2ccc(OCC)cc2)o1,1,/,5.5*,-1,0,1
CCC(C)(C)NC(=O)C1CCN(c2nc(OC)nc(OC)n2)CC1,-1,1,6.1*,-1,0,-3
CC1(C)CC(=O)C=C(c2ccc(COC(=O)c3ccc(Br)cc3)cc2)C1=O,-2,/,/,-1,0,3
CCOc1ccc(-n2c(=O)[nH]c3sc4c(c3c2=O)CCCC4)cc1,0,19,7.8*,-1,0,1
COC(=O)Cc1c(C)[nH]n(-c2cc(Cl)cc(Cl)c2)c1=O,-2,-6,-1,-2,-1,-3
Cc1ccc(Cl)cc1NC(=O)OCCN(C)C(=O)Nc1cc(Cl)ccc1C,-3,/,/,-1,-1,-2
COc1cc(C(=O)Nc2c(C(=O)O)[nH]c3ccccc23)cc(OC)c1OC,6.1*,-6,1,1,0,1
Cc1ccc(CSc2nnc(SCC(=O)N/N=C/c3ccc(C(=O)O)cc3)s2)cc1,0,0,4.3*,-2,2,2
COC(=O)c1nc(-c2ccccc2)oc1N(C)C,0,10,1,-2,0,0
Cc1cccc(N=c2oc3cc(O)ccc3cc2C(N)=O)c1,3,18,2,0,3,12*
COC(=O)C1=C(C)N(Cc2ccc(F)cc2)C(=S)NC1c1cccc(OC)c1 (stereo not drawn),0,/,/,-2,0,-5
O=C(Nc1nncs1)c1cc2c(s1)CCC2,2,-14,1,-1,3,12*
COc1ccc(CC(=O)Nc2ccc(/C(C)=N\NC(=O)c3ccc(Br)o3)cc2)cc1,6.2*,20,1,0,3,12*
CCOC(=O)c1c(NC(=O)C2CCCCC2C(=O)O)sc2c1CCCCC2 (stereo not drawn),-1,1,1,-2,0,0
Cc1ccccc1C(=O)N[C@@H](CC(C)C)C(=O)N1CCC[C@H]1C(=O)NCc1ccccc1,-1,/,/,0,0,-1
Cc1cccc(-c2noc(C3CCCCC3)n2)c1,1,-4,-1,0,1,3
N/C(=N\NC(=O)Nc1ccc(Cl)cc1)c1ccccn1,5.6*,-13,2,0,1,5
SMILES,hcDAF-12 act,PolyA inhibitor,DAX1 inh-1,ssDAF-12 act,DAX1 inh-2,hgDAF-12 ag
CCC(CO)NCc1ccccc1OC(C)C (stereo not drawn),0,-9,5.0*,-1,-1,-1
COc1ccc(C(=O)CC(=O)C(=O)NCCc2cccc(C)c2)cc1,6.4*,-13,2,-1,0,1
COc1ccc(C(=O)Nc2ccc3cn[nH]c3c2)c(OC)c1,1,-13,2,0.9*,1,-2
O=C(COc1ccccc1Cl)Nc1cc(Cl)ccc1O,5.7*,4,4.9*,1.6*,1,6
O=C(Nc1cccnc1)c1cc(-c2cc(Cl)ccc2O)n[nH]1,0,-6,4,-1,2,9
c1ccc(-c2ccc3ncccc3n2)cc1,2,/,/,0,3.7*,8
COc1ccc2c3n([n+]([O-])c2c1)CCN=C3c1ccc(C)cc1,5.6*,/,1,1.1*,0,3
COc1ccccc1OCc1ccc(C(=O)N(C)c2ccccc2)o1,-2,-9,0,-1,0,-2
Cc1ccccc1/C=N/NC(=O)CSc1nc2ccccc2o1,-2,0,0,-1,0,0
COC(=O)C[C@@H]1C[C@@H]2c3cc(NS(=O)(=O)c4ccccc4)ccc3O[C@@H]2[C@@H](CO)O1,0,/,1,-2,1,13*
CCC(=O)Nc1nc2ccc3nc(C)sc3c2s1,2,0,1,0,3,11*
CC(CCN1CCC(C(O)(c2ccccc2)c2ccccc2)CC1)Oc1ccc(C#N)c(F)c1 (stereo not drawn),3,/,/,-1,-1,3
Cc1ccc2nc(CCCc3nc4ccc(C)cc4[nH]3)[nH]c2c1,-2,6,0,-1,-1,-4
Fc1ccc(-n2c(-c3ccc4ccccc4n3)n[nH]c2=S)cc1,2,-25,6.3*,0,0,1
O=C(NC1CCSc2ccccc21)c1ccccc1F (stereo not drawn),0,1,1,-1,2,3
COc1ccccc1OC(=O)c1ccc(S(=O)(=O)N(C)C)cc1,-1,15,5.2*,-1,0,3
O=C(O)c1ccc(/C=N/NC(=O)c2ccc3c(c2)OCCO3)cc1,5,-17,0,0,1,6
Cc1csc(NC(=O)c2ccc(C(=O)Nc3nc(C)cs3)cc2)n1,/,0,/,/,/,/
O=C(Nc1nc(-c2ccc(Cl)s2)cs1)c1cccs1,2,-13,-1,-1,0,10
COC(=O)c1nc(-c2ccc(C)cc2)oc1N(C)C,5,4,1,1.0*,-1,2
CN1CCN(C2CCN(c3ccc(Nc4nnc(Cl)c(Nc5ccccc5S(C)(=O)=O)n4)c(OC(CF)CF)c3)CC2)CC1,-1,/,-1,-1,0,-1
N#CCCCc1cc2ccccc2cn1,1,/,-2,-1,1,-2
COC(=O)/C=C1\OC(C)c2ccccc21 (stereo not drawn),3,/,/,1.2*,1,-3
COc1ccc(CC(=O)NC(C)C2COc3ccccc3O2)cc1OC (stereo not drawn),-1,-12,0,-1,0,-2

# Bioassay records: PubChem, several laboratories
